test system: Epidermal growth factor receptor (Homo sapiens), P00533 [L858R,T790M]; details: at 0.1 µM
Sequence (P00533 whole entry T790M/L858R, looked up): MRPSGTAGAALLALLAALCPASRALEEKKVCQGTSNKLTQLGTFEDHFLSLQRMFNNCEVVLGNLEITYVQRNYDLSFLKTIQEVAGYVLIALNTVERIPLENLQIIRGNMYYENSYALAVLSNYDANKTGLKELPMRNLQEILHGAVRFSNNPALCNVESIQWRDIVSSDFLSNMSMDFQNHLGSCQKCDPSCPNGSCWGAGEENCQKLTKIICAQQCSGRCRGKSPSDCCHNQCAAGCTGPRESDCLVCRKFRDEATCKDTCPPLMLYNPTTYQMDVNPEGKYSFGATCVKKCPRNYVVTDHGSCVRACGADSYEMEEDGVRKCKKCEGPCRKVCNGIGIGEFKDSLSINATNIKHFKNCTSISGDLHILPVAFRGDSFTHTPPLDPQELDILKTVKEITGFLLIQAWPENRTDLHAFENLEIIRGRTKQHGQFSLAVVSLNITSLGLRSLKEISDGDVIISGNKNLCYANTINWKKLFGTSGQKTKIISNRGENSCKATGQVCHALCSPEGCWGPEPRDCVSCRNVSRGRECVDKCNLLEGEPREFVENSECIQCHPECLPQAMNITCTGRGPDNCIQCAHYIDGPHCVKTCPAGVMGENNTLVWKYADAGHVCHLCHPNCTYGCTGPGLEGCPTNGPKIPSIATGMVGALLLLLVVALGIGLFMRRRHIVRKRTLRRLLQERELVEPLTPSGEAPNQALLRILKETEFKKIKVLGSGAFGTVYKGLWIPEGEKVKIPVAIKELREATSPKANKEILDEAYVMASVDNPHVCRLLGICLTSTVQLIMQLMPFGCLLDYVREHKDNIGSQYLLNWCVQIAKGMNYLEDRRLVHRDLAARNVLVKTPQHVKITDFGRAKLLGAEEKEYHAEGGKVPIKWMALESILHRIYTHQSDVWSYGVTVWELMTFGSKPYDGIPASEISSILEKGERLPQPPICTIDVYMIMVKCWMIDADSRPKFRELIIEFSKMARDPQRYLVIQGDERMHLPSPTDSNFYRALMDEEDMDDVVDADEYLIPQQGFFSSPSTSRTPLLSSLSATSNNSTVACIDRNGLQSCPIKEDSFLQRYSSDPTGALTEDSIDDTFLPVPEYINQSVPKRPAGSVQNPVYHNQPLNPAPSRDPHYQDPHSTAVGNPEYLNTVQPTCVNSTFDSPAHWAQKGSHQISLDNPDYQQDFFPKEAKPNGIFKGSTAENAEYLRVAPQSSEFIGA

| Compound | inhibition [%] |
| --- | --- |
| NC(=O)c1sc(-n2cnc3ccc(C(F)(F)F)cc32)cc1OCc1ccccc1Br | -0.44 |
| CCOc1ccc2c(-c3ccnc(Nc4cccc(C(F)(F)F)c4)n3)cnn2n1 | 0.8 |
| COc1ccc(-c2cc(-c3c[nH]nc3-c3ccccn3)ccn2)cc1 | 2.1 |
| CCn1c(-c2nonc2N)nc2ccccc21 | 2 |
| Cc1cccc(Nc2ncc(-c3ccccc3)o2)c1 | -0.51 |
| Nc1nc(-c2ccc(F)cc2)c(-c2ccc3ncccc3n2)s1 | 4.54 |
| COc1cc(N2CCN(C(C)C)CC2)ccc1Nc1nc(Nc2ccc(F)cc2C(N)=O)c2cc[nH]c2n1 | 56.5 |
| c1ccc(-c2nc3n(c2-c2ccc4c(c2)OCO4)CCC3)nc1 | 1.92 |
| CN(C)CCOc1ccc(-c2nc(-c3ccncc3)c(-c3ccc4c(c3)CC/C4=N\O)[nH]2)cc1 | 2.36 |
| COC(=O)Nc1nc2ccc(Oc3ccc(NC(=O)Nc4cccc(Cl)c4)cc3)cc2[nH]1 | -2.96 |
| N#Cc1c(NC(=O)CN2CCOCC2)sc2c1CCCC2 | 2.42 |
| O=C(O[C@H]1CN[C@H](C#Cc2cc3ncnc(Nc4ccc(Cc5ccccc5)cc4)c3s2)C1)N1CCOCC1 | -1.96 |
| CC(C)(CO)CNC(=O)c1ccc2c(c1)/C(=N/Nc1ccc(S(N)(=O)=O)cc1)C(=O)N2 | -1.33 |
| CS(=O)(=O)CCNCc1coc(-c2ccc3ncnc(Nc4ccc(OCc5ccccc5)cc4)c3c2)c1 | -2.4 |
| COc1cc2ncn(-c3cc(OCc4ccccc4C(F)(F)F)c(C(=O)N(C)C)s3)c2cc1OC | 0.72 |
| NS(=O)(=O)c1ccc(Nc2ncc(-c3ccccc3)o2)cc1 | 2.14 |

| Compound | inhibition [%] |
| --- | --- |
| Nc1nc(-c2cccc(Cl)c2)c(-c2ccc3ncccc3n2)s1 | 5 |
| CCn1cc(-c2ccnc3[nH]ccc23)c(-c2cccc(NC(=O)Nc3ccc(OCc4ccccc4)cc3)c2)n1 | 0.93 |
| Fc1cccc(COc2ccc(Nc3ncnc4sc(-c5ccco5)cc34)cc2Cl)c1 | 0.58 |
| N#Cc1c(NC(=O)c2ccc(F)cc2)sc2c1CCCC2 | -2.24 |
| COc1cccc(-n2ncc3c(N/N=C/c4ccc(F)cc4)ncnc32)c1 | 1.74 |
| c1cc(-c2cnn3nc(N4CCOCC4)ccc23)nc(NC2CC2)n1 | 1.11 |
| CCn1c(-c2nonc2N)nc2c(C#CC(C)(C)O)nc(OC[C@H](N)c3ccccc3)cc21 | 0.92 |
| Nc1ncc(-c2cccc(S(N)(=O)=O)c2)c2scc(-c3ccc(F)c(Cl)c3)c12 | 1.23 |
| O=C(Nc1n[nH]c2cc(-c3ccc(F)cc3)ccc12)C1CC1 | 1.46 |
| CC(=O)NCc1cccc(C#Cc2cncnc2Nc2ccc(OCc3cccc(F)c3)c(Cl)c2)c1 | 1.41 |
| CNC(=O)c1cccc(C#Cc2cncnc2Nc2ccc(OCc3cccc(F)c3)c(Cl)c2)c1 | -0.69 |
| COc1cccc(-c2c[nH]c3c(N/N=C/c4ccncc4)ncnc23)c1 | 2.51 |
| [O-][S+]1CCN(Cc2ccc(-c3ccc4ncnc(Nc5ccc(OCc6cccc(F)c6)c(Cl)c5)c4c3)o2)CC1 | 1.22 |
| CCN(CC)S(=O)(=O)c1ccc(OC)c(Nc2ncc(-c3ccccc3)o2)c1 | 0.39 |
| CCCN(CCS(C)(=O)=O)Cc1ccc(-c2ccc3ncnc(Nc4ccc(OCc5cccc(F)c5)c(Cl)c4)c3c2)o1 | -1 |
| COc1cc2c(cc1Nc1nc(Nc3ccsc3C(N)=O)c3cc[nH]c3n1)N(C(=O)CN(C)C)CCC2(C)C | 51.9 |

test system: Epidermal growth factor receptor (Homo sapiens), P00533 [L858R,T790M]; details: at 1 µM

| Compound | inhibition [%] |
| --- | --- |
| NC(=O)c1sc(-n2cnc3ccc(C(F)(F)F)cc32)cc1OCc1ccccc1Br | 3.88 |
| CCOc1ccc2c(-c3ccnc(Nc4cccc(C(F)(F)F)c4)n3)cnn2n1 | 0.09 |
| COc1ccc(-c2cc(-c3c[nH]nc3-c3ccccn3)ccn2)cc1 | 4.71 |
| CCn1c(-c2nonc2N)nc2ccccc21 | -0.39 |
| Cc1cccc(Nc2ncc(-c3ccccc3)o2)c1 | 1.2 |
| Nc1nc(-c2ccc(F)cc2)c(-c2ccc3ncccc3n2)s1 | 14.7 |
| COc1cc(N2CCN(C(C)C)CC2)ccc1Nc1nc(Nc2ccc(F)cc2C(N)=O)c2cc[nH]c2n1 | 90.4 |
| c1ccc(-c2nc3n(c2-c2ccc4c(c2)OCO4)CCC3)nc1 | 1.45 |
| CN(C)CCOc1ccc(-c2nc(-c3ccncc3)c(-c3ccc4c(c3)CC/C4=N\O)[nH]2)cc1 | 6.66 |
| COC(=O)Nc1nc2ccc(Oc3ccc(NC(=O)Nc4cccc(Cl)c4)cc3)cc2[nH]1 | 0.71 |
| N#Cc1c(NC(=O)CN2CCOCC2)sc2c1CCCC2 | 4.77 |
| O=C(O[C@H]1CN[C@H](C#Cc2cc3ncnc(Nc4ccc(Cc5ccccc5)cc4)c3s2)C1)N1CCOCC1 | -1.31 |
| CC(C)(CO)CNC(=O)c1ccc2c(c1)/C(=N/Nc1ccc(S(N)(=O)=O)cc1)C(=O)N2 | -1.42 |
| CS(=O)(=O)CCNCc1coc(-c2ccc3ncnc(Nc4ccc(OCc5ccccc5)cc4)c3c2)c1 | 4.59 |
| COc1cc2ncn(-c3cc(OCc4ccccc4C(F)(F)F)c(C(=O)N(C)C)s3)c2cc1OC | -1.46 |
| NS(=O)(=O)c1ccc(Nc2ncc(-c3ccccc3)o2)cc1 | 0.87 |

| Compound | inhibition [%] |
| --- | --- |
| Nc1nc(-c2cccc(Cl)c2)c(-c2ccc3ncccc3n2)s1 | 7.85 |
| CCn1cc(-c2ccnc3[nH]ccc23)c(-c2cccc(NC(=O)Nc3ccc(OCc4ccccc4)cc3)c2)n1 | -1.31 |
| Fc1cccc(COc2ccc(Nc3ncnc4sc(-c5ccco5)cc34)cc2Cl)c1 | 3.48 |
| N#Cc1c(NC(=O)c2ccc(F)cc2)sc2c1CCCC2 | 0.47 |
| COc1cccc(-n2ncc3c(N/N=C/c4ccc(F)cc4)ncnc32)c1 | 1.29 |
| c1cc(-c2cnn3nc(N4CCOCC4)ccc23)nc(NC2CC2)n1 | 1.53 |
| CCn1c(-c2nonc2N)nc2c(C#CC(C)(C)O)nc(OC[C@H](N)c3ccccc3)cc21 | 2.55 |
| Nc1ncc(-c2cccc(S(N)(=O)=O)c2)c2scc(-c3ccc(F)c(Cl)c3)c12 | 3.47 |
| O=C(Nc1n[nH]c2cc(-c3ccc(F)cc3)ccc12)C1CC1 | 1.41 |
| CC(=O)NCc1cccc(C#Cc2cncnc2Nc2ccc(OCc3cccc(F)c3)c(Cl)c2)c1 | 1.74 |
| CNC(=O)c1cccc(C#Cc2cncnc2Nc2ccc(OCc3cccc(F)c3)c(Cl)c2)c1 | 1.65 |
| COc1cccc(-c2c[nH]c3c(N/N=C/c4ccncc4)ncnc23)c1 | 22.9 |
| [O-][S+]1CCN(Cc2ccc(-c3ccc4ncnc(Nc5ccc(OCc6cccc(F)c6)c(Cl)c5)c4c3)o2)CC1 | 5.52 |
| CCN(CC)S(=O)(=O)c1ccc(OC)c(Nc2ncc(-c3ccccc3)o2)c1 | -0.47 |
| CCCN(CCS(C)(=O)=O)Cc1ccc(-c2ccc3ncnc(Nc4ccc(OCc5cccc(F)c5)c(Cl)c4)c3c2)o1 | 3.75 |
| COc1cc2c(cc1Nc1nc(Nc3ccsc3C(N)=O)c3cc[nH]c3n1)N(C(=O)CN(C)C)CCC2(C)C | 84.7 |

From ChEMBL document CHEMBL1961873, “Compounds: GSK PKIS; Assays: Nanosyn kinase panel” (2012)
